# Where “and” joins values, the source holds several entries; their conditions need not be identical. Equal entries are not always repeated. Records with an inconclusive call do not appear. A call without a number means that no potency is given here. The source holds several records for some structures; these can differ, active in one and inactive in another. Calls of active or inactive are those of the source. Unless noted, the call rests on the fitted dose curve; in most records, active means well fitted curve in the direction sought with a large enough effect in the repeat runs; inconclusive means weak or mixed curves; inactive means no such curve, though single readings can be large; an effect the other way counts as inactive or inconclusive.
# Columns and labels:
# [1] = molecular target: Thyrotropin receptor (Homo sapiens) (UniProt P16473); experiment: qHTS assay to identify small molecule antagonists of the thyroid stimulating hormone receptor (TSHR) signaling pathway (AID 1259385; calls by dose curve; further: nearly all actives have a fitted effect of over 20% in size; further: potency means the concentration at half of the fitted maximal effect)
# Summary of the method: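 Antagonist mode: compound-treated TSHR-expressing HEK293 cells were stimulated with 1.5 ng/mL TSH (final) in presence of Ro20-1724 for 30 min at RT. HTRF cAMP detection after 1 h; each compound tested at 15 concentrations, triplicate.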
# [2] = qHTS assay to identify small molecule agonists of the estrogen receptor alpha (ER-alpha) signaling pathway in the presence of an antagonist - cell viability counter screen (AID 1259386);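 further: cells exposed to compounds for 22 h at 37 °C before the viability read; nearly all actives have a fitted effect of over 30% in size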; further: potency means the concentration at half of the fitted maximal effect; on activity change, negative = cytotoxicity: series mostly up to about 92 µM
# Summary of the method: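 VM7Luc4E2, stripped-serum pre-culture 5 d; 24hr plating; +ICI-182,780 10.0nM final; cpds 15 conc, 22hr, 37C/5% CO2; CellTiter-Fluor added at 21hr, fluorescence 1hr later.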
# [3] = molecular target: Progesterone receptor (Homo sapiens) (UniProt P06401); experiment: qHTS assay to identify small molecule agonists of the progesterone receptor (PR) signaling pathway (AID 1346784; calls by dose curve; further: nearly all actives have a fitted effect of over 30% in size)
# Summary of the method: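 PR-UAS-bla HEK 293T cells (beta-lactamase reporter under UAS) in 2% charcoal-stripped FBS, dosed with 23 nL compound after 6 hr, incubated 16hr at 37C. LiveBLAzer B/G FRET substrate added, fluorescence read after 2 hours.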
# [4] = molecular target: Progesterone receptor (Homo sapiens) (UniProt P06401); experiment: qHTS assay to identify small molecule antagonists of the progesterone receptor (PR) signaling pathway (AID 1346795; active means well fitted inhibition curve with a large enough effect in the signal ratio in the repeat runs, not every such curve was filed as active; the % refers to the signal ratio; further: potency means the concentration at half of the fitted maximal effect)
# Summary of the method: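 PR-UAS-bla HEK293T cells with beta-lactamase reporter under UAS control, in 2% charcoal-stripped FBS, treated with compounds plus 1 nM promegestone (R5020, final) for 16 hr at 37C. Read-out: FRET beta-lactamase substrate fluorescence after 2 hr at room temperature.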
# [5] = qHTS assay to identify small molecule antagonists of the progesterone receptor (PR) signaling pathway - cell viability counter screen (AID 1346798); further: nearly all actives have a fitted effect of over 50% in size; further: potency means the concentration at half of the fitted maximal effect; on activity change, negative = cytotoxicity: series mostly up to about 92 µM
# Summary of the method: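 PR-UAS-bla HEK293T cells, 3,000/well in 2% charcoal-stripped FBS medium, dosed with compounds plus R5020 agonist and incubated 16 h at 37C. Viability then measured in the same wells by CellTiter-Glo luminescence after 30 min at RT.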
# [6] = qHTS assay to identify small molecule agonists of the progesterone receptor (PR) signaling pathway - cell viability counter screen (AID 1346799; calls by dose curve; further: nearly all actives have a fitted effect of over 45% in size; further: potency means the concentration at half of the fitted maximal effect)
# Summary of the method: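 Counter screen in the PR-UAS-bla HEK293T wells (2% charcoal-stripped FBS, 16 h compound exposure at 37 C) after the bla read. CellTiter-Glo added, 30 min at room temperature, luminescence read as cell viability.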
# [7] = qHTS assay to identify small molecule antagonists of the TGF-beta/Smad signaling pathway - cell viability counter screen (AID 1346824); further: nearly all actives have a fitted effect of over 50% in size; further: potency means the concentration at half of the fitted maximal effect
# Summary of the method: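 Cytotoxicity counter-screen run in the same wells as the beta-lactamase Smad reporter read: CellTiter-Glo luminescence after 30 min at room temperature. HEK 293T SBE-bla cells had 5 hr compound exposure at 37 C with TGF-beta1 (0.25 ng/mL stock).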
# [8] = qHTS assay to identify small molecule agonists of the TGF-beta/Smad signaling pathway - cell viability counter screen (AID 1346829); further: nearly all actives have a fitted effect of over 45% in size; further: potency means the concentration at half of the fitted maximal effect; on activity change, negative = cytotoxicity: top concentration of the series differs between compounds
# Summary of the method: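 After overnight seating at 37 C and 5% CO2, reporter cells got compounds for 5 hr and FRET substrate for 2 hr; cell viability then came from CellTiter-Glo luminescence.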
# [9] = qHTS assay to identify small molecule agonists of the TGF-beta/Smad signaling pathway (AID 1346859; active means well fitted activation curve with a large enough effect in the signal ratio in the repeat runs, not every such curve was filed as active; the % refers to the signal ratio; further: series mostly up to about 77 µM)
# Summary of the method: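 SBE-bla HEK293T cells plated overnight, then compound exposure for 5 h at 37 C. Beta-lactamase reporter read with LiveBLAzer B/G FRET substrate after 2 h at room temperature, fluorescence at 405 nm excitation, 460/530 nm emission.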
# [10] = molecular target: Thyrotropin-releasing hormone receptor (Homo sapiens) (UniProt P34981); experiment: qHTS assay to identify small molecule antagonists of the thyrotropin-releasing hormone receptor (TRHR) signaling pathway (AID 1346877; active means well fitted inhibition curve with a large enough effect in the repeat runs, not every such curve was filed as active; further: series mostly up to about 51 µM)
# Summary of the method: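 Intracellular calcium fluorescence, read kinetically every second over 3 min, reports TRH-evoked signalling in HEK293 cells carrying TRHR. Test compounds were added 5 min ahead of a 1 nM TRH challenge.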
# Progesterone receptor (Homo sapiens), sequence (P06401 whole entry, looked up): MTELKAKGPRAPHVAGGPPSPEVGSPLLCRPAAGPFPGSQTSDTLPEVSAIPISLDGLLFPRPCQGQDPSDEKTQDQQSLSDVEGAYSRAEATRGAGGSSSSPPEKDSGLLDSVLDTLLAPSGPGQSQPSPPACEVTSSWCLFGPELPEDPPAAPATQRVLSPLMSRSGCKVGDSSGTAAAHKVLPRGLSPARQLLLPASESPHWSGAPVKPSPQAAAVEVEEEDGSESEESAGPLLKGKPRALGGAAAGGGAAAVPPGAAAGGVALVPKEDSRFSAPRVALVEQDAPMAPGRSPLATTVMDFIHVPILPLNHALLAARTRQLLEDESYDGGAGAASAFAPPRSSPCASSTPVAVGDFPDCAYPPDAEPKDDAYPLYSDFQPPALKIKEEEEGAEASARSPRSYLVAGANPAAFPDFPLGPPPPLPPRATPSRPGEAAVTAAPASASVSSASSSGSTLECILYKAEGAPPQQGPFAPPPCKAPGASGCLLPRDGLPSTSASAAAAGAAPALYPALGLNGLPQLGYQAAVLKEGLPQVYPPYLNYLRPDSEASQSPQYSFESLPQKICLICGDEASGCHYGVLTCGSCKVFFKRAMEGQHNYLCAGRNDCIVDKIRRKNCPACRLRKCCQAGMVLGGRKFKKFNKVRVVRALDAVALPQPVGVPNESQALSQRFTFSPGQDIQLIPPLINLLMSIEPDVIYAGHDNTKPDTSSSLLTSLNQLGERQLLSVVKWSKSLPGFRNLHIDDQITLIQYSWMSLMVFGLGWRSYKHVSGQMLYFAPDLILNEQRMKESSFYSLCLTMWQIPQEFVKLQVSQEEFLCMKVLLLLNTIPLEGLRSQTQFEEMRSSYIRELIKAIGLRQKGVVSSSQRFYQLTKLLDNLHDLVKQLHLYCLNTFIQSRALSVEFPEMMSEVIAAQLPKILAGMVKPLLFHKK
# Thyrotropin receptor (Homo sapiens), sequence (P16473 whole entry, looked up): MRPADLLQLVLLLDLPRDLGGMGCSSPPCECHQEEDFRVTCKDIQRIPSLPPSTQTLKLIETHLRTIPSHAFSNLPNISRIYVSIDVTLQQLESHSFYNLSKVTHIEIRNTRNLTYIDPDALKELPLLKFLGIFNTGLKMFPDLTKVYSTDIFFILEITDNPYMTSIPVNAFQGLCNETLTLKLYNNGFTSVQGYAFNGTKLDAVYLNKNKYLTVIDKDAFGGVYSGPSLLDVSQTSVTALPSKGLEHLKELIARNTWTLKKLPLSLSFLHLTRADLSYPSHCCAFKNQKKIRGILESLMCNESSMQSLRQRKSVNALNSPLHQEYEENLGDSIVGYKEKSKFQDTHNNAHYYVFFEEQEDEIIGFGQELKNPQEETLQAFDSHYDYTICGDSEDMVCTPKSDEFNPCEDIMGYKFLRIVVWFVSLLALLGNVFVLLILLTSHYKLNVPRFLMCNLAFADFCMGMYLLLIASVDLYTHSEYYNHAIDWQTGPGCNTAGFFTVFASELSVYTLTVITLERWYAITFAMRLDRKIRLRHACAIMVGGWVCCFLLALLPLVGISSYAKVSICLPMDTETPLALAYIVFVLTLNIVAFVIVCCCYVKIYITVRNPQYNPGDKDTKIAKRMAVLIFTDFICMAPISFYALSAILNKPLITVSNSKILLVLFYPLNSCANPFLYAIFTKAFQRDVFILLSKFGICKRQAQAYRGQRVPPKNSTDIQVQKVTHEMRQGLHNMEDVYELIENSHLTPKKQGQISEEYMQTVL
# Thyrotropin-releasing hormone receptor (Homo sapiens), sequence (P34981 whole entry, looked up): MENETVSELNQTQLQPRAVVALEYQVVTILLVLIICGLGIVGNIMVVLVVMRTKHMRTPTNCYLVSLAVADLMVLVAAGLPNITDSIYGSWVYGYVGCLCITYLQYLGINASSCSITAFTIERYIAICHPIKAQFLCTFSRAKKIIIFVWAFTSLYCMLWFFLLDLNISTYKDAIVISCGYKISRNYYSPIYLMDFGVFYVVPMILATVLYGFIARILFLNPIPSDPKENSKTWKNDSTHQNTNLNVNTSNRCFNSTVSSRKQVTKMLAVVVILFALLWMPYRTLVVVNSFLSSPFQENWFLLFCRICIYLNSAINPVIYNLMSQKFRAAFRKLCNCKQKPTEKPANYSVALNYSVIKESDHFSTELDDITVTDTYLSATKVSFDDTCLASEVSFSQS
Structure (SMILES),Potency [1],Potency [2],Potency [3],Potency [4],Potency [5],Potency [6],Potency [7],Potency [8],outcome [9],Potency [10],activation [3],"activity change, negative = cytotoxicity [5]"
Nc1ccc(Cl)cc1Cl,inactive,inactive,inactive,inactive,inactive,inactive,inactive,inactive,inactive,–,–,–
CC(C)=CCCC(C)CCO (stereo unspecified),inactive,inactive,inactive,inactive,inactive,inactive,inactive,inactive,–,inactive,–,–
Clc1nc(Cl)c(Cl)c(Cl)c1Cl,inactive,inactive,inactive,inactive,inactive,inactive,inactive,inactive,inactive,–,–,–
O=C(Nc1ccc([N+](=O)[O-])cc1Cl)c1cc(Cl)ccc1O,inactive,1.37 µM (active) and 1.3 µM (active),–,30.6 µM (active),30.6 µM (active),–,–,–,–,–,2.96% [at 19 µM] (inactive),-2.12% [at 18.9 µM] (inactive)
COc1ccc(OC)c(C(O)CNC(=O)CN)c1 (stereo unspecified),inactive,inactive,inactive,–,inactive,inactive,inactive,inactive,inactive,–,–,–
O=C(c1ccccc1)c1ccccc1O,inactive,inactive,inactive,inactive,inactive,inactive,inactive,inactive,inactive,–,–,–
C=C(C)C(=O)OCCOC(=O)C(=C)C,inactive,inactive,inactive,–,inactive,inactive,inactive,inactive,–,–,–,–
c1cc(-c2ccncc2)ccn1,inactive,inactive,inactive,inactive,inactive,inactive,inactive,inactive,–,–,–,–
CCCCOCCOCCO,inactive,inactive,inactive,–,inactive,inactive,inactive,inactive,–,–,–,–
O=C(/C=C/c1ccccc1)OCc1ccccc1,inactive,inactive,inactive,inactive,inactive,inactive,inactive,inactive,–,–,–,–
c1ccncc1,inactive,inactive,inactive,–,inactive,inactive,inactive,inactive,inactive,–,–,–
CCOCCOCCO,inactive,inactive,inactive,inactive,inactive,inactive,inactive,inactive,inactive,–,–,–
OC1CCCCCCCCCCC1,inactive,inactive,inactive,–,inactive,inactive,inactive,inactive,inactive,–,–,–
CC1=CC2C3CC(C=C3C)C2C1 (stereo unspecified),inactive,inactive,inactive,inactive,inactive,inactive,inactive,inactive,–,–,–,–
Nc1ccc(S(=O)(=O)Nc2cnc3ccccc3n2)cc1,inactive,inactive,inactive,inactive,inactive,inactive,inactive,inactive,–,–,–,–
CC(=O)CC/C=C(\C)CCC=C(C)C,inactive,inactive,inactive,inactive,inactive,inactive,inactive,inactive,inactive,inactive,–,–
CCC(C)CO (stereo unspecified),inactive,inactive,inactive,inactive,inactive,inactive,inactive,inactive,inactive,–,–,–
CC(C)OC(=O)C(C)(C)Oc1ccc(C(=O)c2ccc(Cl)cc2)cc1,26.6 µM (active),inactive,inactive,17.2 µM (active) and 21.1 µM (active),inactive,–,inactive,inactive,–,–,–,–
CCCCCCCCCC(=O)OC,inactive,inactive,inactive,inactive,inactive,inactive,inactive,inactive,inactive,–,–,–
Brc1cc(Oc2cc(Br)c(Br)c(Br)c2Br)c(Br)c(Br)c1Br,inactive,inactive,inactive,inactive,–,2.18 µM (active) and inactive,inactive,inactive,inactive,inactive,–,–
C/C=C/C(=O)O,inactive,inactive,inactive,inactive,inactive,inactive,inactive,inactive,inactive,–,–,–
OCCO,inactive,inactive,inactive,inactive,inactive,inactive,inactive,inactive,inactive,inactive,–,–
CCCCC(CC)COP(=O)(OCC(CC)CCCC)OCC(CC)CCCC (stereo unspecified),inactive,inactive,inactive,–,inactive,inactive,inactive,inactive,–,–,–,–
CN(C)CCC=C1c2ccccc2CCc2ccccc21,68.6 µM (active) and 26.6 µM (active),inactive,inactive,–,61.1 µM (active) and 30.6 µM (active) and 16.8 µM (active),54.5 µM (active) and 15.4 µM (active) and 16.8 µM (active),inactive,inactive,inactive,–,–,–
OC[C@H]1O[C@@H]2O[C@H]3[C@H](O)[C@@H](O)[C@@H](O[C@H]4[C@H](O)[C@@H](O)[C@@H](O[C@H]5[C@H](O)[C@@H](O)[C@@H](O[C@H]6[C@H](O)[C@@H](O)[C@@H](O[C@H]7[C@H](O)[C@@H](O)[C@@H](O[C@H]8[C@H](O)[C@@H](O)[C@@H](O[C@H]1[C@H](O)[C@H]2O)O[C@@H]8CO)O[C@@H]7CO)O[C@@H]6CO)O[C@@H]5CO)O[C@@H]4CO)O[C@@H]3CO,inactive,inactive,inactive,–,inactive,24.4 µM (active) and inactive,inactive,inactive,inactive,–,–,–
CCCc1c(OCCCCc2nn[nH]n2)ccc(C(C)=O)c1O,inactive,inactive,inactive,–,inactive,inactive,inactive,inactive,–,–,–,–

Structure (SMILES),Potency [1],Potency [2],Potency [3],Potency [4],Potency [5],Potency [6],Potency [7],Potency [8],outcome [9],Potency [10],activation [3],"activity change, negative = cytotoxicity [5]"
CC1=CCC(C(C)(C)O)CC1 (stereo unspecified),inactive,inactive,inactive,inactive,inactive,inactive,inactive,inactive,inactive,inactive,–,–
COc1c(Cl)c(Cl)c(Cl)c(Cl)c1Cl,inactive,inactive,inactive,inactive,inactive,inactive,inactive,inactive,–,–,–,–
CC(CCC(=O)O)(c1ccc(O)cc1)c1ccc(O)cc1,inactive,inactive,inactive,inactive,inactive,inactive,inactive,inactive,–,–,–,–
O=Cc1ccccc1O,inactive,inactive,inactive,inactive,inactive,inactive,inactive,inactive,–,inactive,–,–
CCC(C)c1ccccc1O (stereo unspecified),inactive,inactive,inactive,inactive,inactive,inactive,inactive,inactive,inactive,–,–,–
CCCCCCCCCCCO,inactive,inactive,inactive,–,inactive,inactive,inactive,inactive,inactive,–,–,–
Cc1ncc[nH]1,inactive,inactive,inactive,inactive,inactive,inactive,inactive,inactive,–,–,–,–
Oc1ccc(O)cc1,inactive,inactive,inactive,inactive,inactive,inactive,inactive,inactive,inactive,inactive,–,–
OC(CCl)CCl,inactive,inactive,inactive,–,inactive,inactive,inactive,inactive,inactive,–,–,–
Nc1ncnc2nc[nH]c12,inactive,inactive,inactive,–,inactive,inactive,inactive,inactive,inactive,–,–,–
Cn1cnc([N+](=O)[O-])c1Sc1ncnc2nc[nH]c12,inactive,inactive,inactive,inactive,inactive,3.83 µM (active) and inactive,inactive,inactive,–,inactive,–,–
CCCCNS(=O)(=O)c1ccccc1,inactive,inactive,inactive,inactive,inactive,inactive,inactive,inactive,inactive,inactive,–,–
C[Si](C)(C)O[Si](C)(C)C,inactive,inactive,inactive,inactive,inactive,inactive,inactive,inactive,–,inactive,–,–
CCCC(=O)O,inactive,–,inactive,–,inactive,inactive,inactive,inactive,–,–,–,–
NNc1ccc(C(=O)O)cc1,inactive,inactive,–,–,inactive,inactive,inactive,inactive,inactive,inactive,–,–
O=C(OCc1ccccc1)c1ccccc1O,inactive,inactive,inactive,–,inactive,inactive,inactive,inactive,–,inactive,–,–
CCC(C)OC(=O)c1ccc(O)cc1 (stereo unspecified),inactive,–,inactive,48.9 µM (active) and 54.5 µM (active),inactive,inactive,inactive,inactive,inactive,–,–,–
CC(=O)Oc1ccccc1C(=O)Nc1ncc([N+](=O)[O-])s1,inactive,24.8 µM (active) and 23.7 µM (active),inactive,–,–,–,14.1 µM (active) and 8.49 µM (active),11.2 µM (active),–,inactive,–,–
CCCCOCCOCCOCCO,inactive,–,inactive,inactive,inactive,inactive,inactive,inactive,inactive,inactive,–,–
CC(=O)C1(C)CC2=C(CCCC2(C)C)CC1C (stereo unspecified),43.3 µM (active),inactive,–,–,inactive,inactive,inactive,inactive,–,inactive,–,–
Cc1ccc(C(=O)c2cc(O)c(O)c([N+](=O)[O-])c2)cc1,inactive,27.3 µM (active) and 29.8 µM (active),inactive,–,inactive,–,inactive,inactive,–,–,–,–
c1ccc2c(c1)Oc1ccccc1S2,inactive,–,inactive,inactive,inactive,inactive,inactive,inactive,inactive,–,–,–
CCCCC(CC)COC(=O)c1ccc(N(C)C)cc1 (stereo unspecified),inactive,–,inactive,inactive,inactive,inactive,inactive,inactive,inactive,–,–,–
O=CCc1ccccc1,inactive,–,inactive,–,inactive,inactive,inactive,inactive,–,–,–,–
CC(C(=O)O)c1cccc(C(=O)c2ccccc2)c1 (stereo unspecified),inactive,–,inactive,inactive,inactive,inactive,inactive,inactive,–,inactive,–,–
